Screening data: PubChem, several laboratories
The list is not random: actives were taken first. Their share in the collection is about 2.3%.
Bcl-xL primary – inhibitors of human Bcl-xL; Q07817; GST-Bcl-xL / FITC-Bim BH3 peptide fluorescence polarization; inhibition, % at 10.9 µM; 320,000 compounds, 0.7% hits; AID 2129;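 active means inhibition above the mean of all tested compounds plus 3 SD, cutoff set per campaign, cut at about 30% in these data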;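 further: 0% = DMSO wells and 100% = unlabeled Bim-BH3 peptide competitor; inhibitors lower millipolarization by displacing the labeled peptide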
MCL1 BIM primary – inhibitors of human MCL1 binding to BIM-BH3 peptide. 320,000 compounds, 0.68% hits. AID 2057. GST-MCL1 / FITC-Bim-BH3 fluorescence polarization. inhibition, % at 10.9 µM;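 active means inhibition above the mean inhibition of all tested compounds plus 3 SD, set per campaign, cut at about 40% in these data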;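 further: 0% = DMSO wells and 100% = unlabeled Bim-BH3 peptide control; higher means more loss of mP so more displacement of Bim peptide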
Mcl1-Noxa inh – Mcl-1/Noxa interaction inhibition. Q07820. inhibition, % at 21.7 µM. 220,000 compounds, 1.5% hits. TR-FRET Mcl-1/Noxa peptide binding, 2 h;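 active means compounds that cut the protein-peptide binding signal by more than 50% relative to plate controls in a single-dose test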;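 further: His-tagged Mcl-1 with rhodamine Noxa BH3 peptide and terbium anti-His antibody; 0% = Mcl-1 plus Noxa peptide wells and 100% = peptide-only wells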
GLD-1 RNA inh – GLD-1-TGE RNA interaction inhibition (C. elegans) | Q17339 | purified GLD-1 + fluorescein TGE RNA, fluorescence polarization | inhibition, % at 5.96 µM | 320,000 compounds, 0.44% hits | AID 2280;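 active means percent inhibition above a per-plate cutoff, the plate mean of test compounds plus 3 SD, cut at about 30% in these data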;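 further: 0% = DMSO wells with GLD-1 and probe and 100% = wells lacking GLD-1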
Target sequence (Q17339 whole entry, looked up): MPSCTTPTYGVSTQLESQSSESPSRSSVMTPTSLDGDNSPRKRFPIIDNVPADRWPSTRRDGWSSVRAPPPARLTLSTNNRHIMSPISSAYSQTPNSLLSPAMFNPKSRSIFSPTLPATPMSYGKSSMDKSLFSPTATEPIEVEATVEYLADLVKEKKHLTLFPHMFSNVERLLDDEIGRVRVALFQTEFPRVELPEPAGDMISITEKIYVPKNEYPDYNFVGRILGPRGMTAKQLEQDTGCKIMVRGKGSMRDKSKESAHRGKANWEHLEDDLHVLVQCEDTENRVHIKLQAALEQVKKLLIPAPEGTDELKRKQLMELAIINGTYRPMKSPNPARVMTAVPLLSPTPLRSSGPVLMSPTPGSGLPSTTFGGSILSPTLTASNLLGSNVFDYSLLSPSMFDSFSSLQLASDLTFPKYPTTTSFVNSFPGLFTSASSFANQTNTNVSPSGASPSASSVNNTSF
Mcl1-Bid inh – Mcl-1/Bid interaction inhibition; Q07820; inhibition, % at 21.7 µM; TR-FRET Mcl-1/Bid-Dy647 peptide binding, 1536-well; 220,000 compounds, 0.97% hits;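 active means compounds that cut the binding signal by more than half at the single screening dose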;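 further: His-tagged Mcl-1 with europium anti-His antibody binding Bid BH3 peptide; 0% = Mcl-1 plus peptide wells and 100% = peptide-only wells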
Bim-Mcl-1 – human Bim-Mcl-1 interaction inhibition; Q07820; Bead-based flow cytometry, Bim peptide-Mcl-1 binding; inhibition, % at 10 µM; 190,000 compounds, 0.1% hits; in the data active means inhibition above about 40%;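 further: 0% = no compound tracer wells and 100% = peptide blocker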
An asterisk follows results filed as active; x = not tested or not shown.

SMILES | Bcl-xL primary | MCL1 BIM primary | Mcl1-Noxa inh | GLD-1 RNA inh | Mcl1-Bid inh | Bim-Mcl-1
COc1ccc(C2=NC(=O)/C(=C\c3cc(OC)c(OC)c(OC)c3)O2)cc1 | 2 | -3 | 32 | 0 | 54* | -7
O=C(O)c1cc([N+](=O)[O-])ccc1NCc1ccccn1 | 31* | 23 | x | 16 | x | x
COc1ccc(NCc2cccnc2)cc1 | 0 | 1 | x | 5 | x | x
CC(=O)c1cccc(S(=O)(=O)N2CCn3cccc3C2C)c1 (configuration not stated) | 33* | 40* | x | 17 | x | x
CCCOc1ccc(-c2nn(-c3ccccc3)cc2/C=C2\SC(N)=NC2=O)cc1 | 5 | 1 | -29 | -1 | -8 | -3
CC(OC(=O)CSc1ccc([N+](=O)[O-])cc1)C(=O)NCc1ccccc1 (configuration not stated) | 2 | 12 | x | 3 | x | x
O=C1C=CC(=O)C(C2=C3C(=O)N(CCc4ccccc4)CC(=O)N3CCC2)=C1 | 20 | 20 | 84* | 6 | -49 | -7
O=C(Nc1ccc(N2CCOCC2)cc1)Nc1ccc2nsnc2c1 | 4 | 4 | 61* | 1 | -50 | 4
CCN(CC)S(=O)(=O)c1ccc2[nH]cc(C(=O)NC3CC3)c(=O)c2c1 | 4 | 3 | x | 3 | x | x
CC(C)(C)NC(=O)c1ccc(C(=O)NC(C)(C)C)cc1 | x | x | 10 | x | 9 | x
Nc1cccnc1Sc1cc(Cl)c(Cl)cc1Cl | 4 | 0 | 88* | 7 | 20 | -3
Cc1cccc(/N=C/c2c(O)[nH]c3ccccc23)n1 | -5 | -11 | -8 | 3 | -40 | -2
Cc1ccc(-n2c(C)cc(/C=C3\SC(=O)NC3=O)c2C)cc1 | 1 | -4 | x | -3 | x | x
O=C(Nc1nncs1)c1cc(-c2ccco2)nc2ccccc12 | x | x | x | 5 | x | x
CC(=O)c1ccc(NC(=O)C2Cc3ccccc3CN2C(=O)c2ccccc2)cc1 (configuration not stated) | -2 | -6 | 8 | 2 | 0 | 0
O=C(N/C=C/c1ccco1)OCc1ccccc1 | -7 | 27 | 4 | 0 | -39 | 0
O=c1cc(CN2CCN(c3ccc(O)cc3)CC2)nc2scc(-c3ccccc3)n12 | 5 | 19 | 67* | -4 | -35 | 0
CC1CCCC(NC(=O)CCC(=O)N2CCOc3ccccc32)C1C (configuration not stated) | 3 | 6 | x | 1 | x | x
Cc1ccc2[nH]c3c(c2c1)CN(C(=O)CN1CCN(c2cccc(C)c2C)CC1)CC3 | 38* | 25 | 7 | 31 | -8 | 0
Nc1c(C(=O)O)ccc2c1C(=O)c1ccccc1C2=O | 13 | 13 | 26 | 8 | -33 | 2
O=C(/C=C/c1ccc(-c2ccccc2[N+](=O)[O-])o1)c1ccco1 | 20 | 32 | 66* | 13 | -58 | 2
CC1CCc2c(nc3sc4c(c3c2N)CCCC4)C1 (configuration not stated) | 7 | 7 | 54* | 14 | -6 | -3
COc1cc(C2C(C#N)=C(N)N(c3sc4c(c3C#N)CCCC4)C3=C2C(=O)CC(C)(C)C3)cc(OC)c1OC (configuration not stated) | 8 | 0 | 10 | -1 | -29 | 0
O=C(NCCc1ccccc1)c1ccc(S(=O)(=O)N2CCCC2)cc1 | -13 | -17 | x | 4 | x | x
NC(=O)c1ccsc1NC(=O)c1ccc(N2CCCC2=O)cc1 | 3 | 5 | 55* | -10 | -2 | 0
SMILES | Bcl-xL primary | MCL1 BIM primary | Mcl1-Noxa inh | GLD-1 RNA inh | Mcl1-Bid inh | Bim-Mcl-1
CCCCC(=Nc1ccc(N)cc1)C1=C(O)C(C(=O)OC)C(C)(C)CC1=O (configuration not stated) | 32* | 32 | 14 | 8 | -39 | 0
COc1ccc2o/c(=N\O)c(C(=O)Nc3ccccc3OC)cc2c1 | -65 | -74 | 60* | -79 | 14 | -7
CCN(CC)c1ccc(NS(=O)(=O)c2ccc(-c3ccc(=O)[nH]n3)o2)c(C)c1 | 32* | 32 | x | 4 | x | x
CCOc1ccc(CCNC(=O)CCn2ccc3cc(S(=O)(=O)N4CCCC4)ccc32)cc1 | -2 | -5 | x | -2 | x | x
CCOC(=O)N1CCC(N2CCCC(CO)(Cc3cccc(Cl)c3)C2)CC1 (configuration not stated) | 0 | -3 | 5 | -16 | -16 | -2
Cc1ccc2nsnc2c1NC(=O)c1ccc(-c2cc(Cl)ccc2Cl)o1 | 2 | 2 | 51* | 2 | 31 | 2
